Test results from PubChem BioAssay (EPA / NIEHS).
Results filed as inconclusive are left out. Active and inactive are the calls of the source. How the source made its calls, unless noted: active means hit-call score of the fitted dose curve at least 0.9, where 1 is the maximum; inactive means score below 0.9.

Assays:
[1] = IUF_NPC1b_proliferation_BrdU_72hr: Leibniz Research Institute for Environmental Medicine (IUF) 72-hour Neural Progenitor Cell Bromodeoxyuridine (BrdU) Proliferation Assay (NPC1b) (AID 2284207)
How it was run: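 BrdU luminescence ELISA quantified DNA synthesis over the last 16 h of a 72 h exposure, fitted against DMSO. Primary hNPC spheres from gestational week 16-19 cortex grown with EGF/FGF at 37C, pH 7.2-7.6.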

[2] = IUF_NPC1a_proliferation_area_72hr: Leibniz Research Institute for Environmental Medicine (IUF) 72-hour Neural Progenitor Cell Proliferation Area Assay (NPC1a) (AID 2284208)
How it was run: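 Spheres of 0.3 mm are plated singly in growth-factor medium and exposed from day 0. After three days at 37C and 5% CO2, sphere area is measured by phase contrast imaging, with activity referenced to DMSO.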

[3] = IUF_NPC1_viability_72hr: Viability Assessment at 72 hours in the Leibniz Research Institute for Environmental Medicine (IUF) Neural Progenitor Cell Proliferation Assay (NPC1) (AID 2284209)
How it was run: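 hNPC spheres, 1/well, EGF+FGF medium, 37C/5% CO2; dosed day 0, 72 h, no re-dosing. Resazurin reduction (alamar blue) fluorescence; DMSO = negative control/baseline; growth-factor-free wells as positive control.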

[4] = CCTE_Mundy_HCI_hN2_NOG_NeuriteCount: CCTE's Neurite Outgrowth Assay in human hN2 cells for Neurite Count, Mundy Lab (AID 2284219; active means hit-call score of the fitted dose curve at least 0.9, where 1 is the maximum)
How it was run: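 In this morphology assay, hNP1-derived neurons received test chemical 2 h post-plating and were fixed two days later in warm paraformaldehyde/sucrose containing Hoechst 33342. Neurites, labelled by rabbit anti-βIII-tubulin (1:800) and Alexa Fluor-488 (1:500), were counted automatically.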

Q: For `COP(=O)(OC)O/C(=C\Cl)c1cc(Cl)c(Cl)cc1Cl`, which AC50 [1] is on record?
A: Its AC50 is 51.5 µM (active).

Q: What about the AC50 [2] of the same compound?
A: The AC50 was 41.6 µM (active).

Q: What about the AC50 [3] of the same compound?
A: Its AC50 is 34.3 µM (active).

Q: What about the AC50 [4] of the same compound?
A: The AC50 was 6.28 µM (active).

Q: Which outcome [1] does the source give for `CCOP(=S)(OCC)Oc1nc(Cl)c(Cl)cc1Cl` here?
A: Its outcome is “inactive”.

Q: And the outcome [2]?
A: Its outcome is “inactive”.

Q: And the outcome [3]?
A: Its outcome is “inactive”.

Q: And the AC50 [4]?
A: Its AC50 is 29.1 µM (active).
